Test results as given in ChEMBL document CHEMBL1201862, “PubChem BioAssay data set” (2004).
Hit rate of the full screen: of about 44,000 sequences, about 2,900 (6.6%) were called active. Cut-off read from the data, not from the text of the source: active = GI50 up to about 1.1 µM and inactive = higher. A selection follows. Measured potencies and affinities stand elsewhere.

The substances below were run on MDA-MB-231.
Substance “[Bis(aminomethyl)tetramethylenesilane]tetrachloropaltinum(IV), CHEMBL2146189” has a GI50 of 21 µM.
With “[Bis(aminomethyl)pentamethylenesilane]tetrachloropaltinum(IV), CHEMBL2146204” the GI50 was 19.6 µM.
With CISPLATIN, CHEMBL11359 the GI50 was 22.4 µM.
For “[Bis(aminomethyl)tetramethylenesilane]dichloropaltinum(II), CHEMBL2146205”, the GI50 was 48.6 µM.
Substance “[Bis(aminomethyl)pentamethylenesilane]dichloropaltinum(II), CHEMBL2146202” has a GI50 of 2.01 µM.
“[Bis(aminomethyl)dimethylsilane]tetrachloroplatinum(IV), CHEMBL2146190” gave a GI50 of 60.1 µM.
